AHR activator: activates the human aryl hydrocarbon receptor | AHR-responsive luciferase reporter cells, luminescence | activation, % at 5 µM | actives 2.5% (n = 320,000) | AID 2796; in the data active = activation above about 47%;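 also: 0% = vehicle wells and 100% = reference agonist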
Target sequence (P35869 whole entry, looked up): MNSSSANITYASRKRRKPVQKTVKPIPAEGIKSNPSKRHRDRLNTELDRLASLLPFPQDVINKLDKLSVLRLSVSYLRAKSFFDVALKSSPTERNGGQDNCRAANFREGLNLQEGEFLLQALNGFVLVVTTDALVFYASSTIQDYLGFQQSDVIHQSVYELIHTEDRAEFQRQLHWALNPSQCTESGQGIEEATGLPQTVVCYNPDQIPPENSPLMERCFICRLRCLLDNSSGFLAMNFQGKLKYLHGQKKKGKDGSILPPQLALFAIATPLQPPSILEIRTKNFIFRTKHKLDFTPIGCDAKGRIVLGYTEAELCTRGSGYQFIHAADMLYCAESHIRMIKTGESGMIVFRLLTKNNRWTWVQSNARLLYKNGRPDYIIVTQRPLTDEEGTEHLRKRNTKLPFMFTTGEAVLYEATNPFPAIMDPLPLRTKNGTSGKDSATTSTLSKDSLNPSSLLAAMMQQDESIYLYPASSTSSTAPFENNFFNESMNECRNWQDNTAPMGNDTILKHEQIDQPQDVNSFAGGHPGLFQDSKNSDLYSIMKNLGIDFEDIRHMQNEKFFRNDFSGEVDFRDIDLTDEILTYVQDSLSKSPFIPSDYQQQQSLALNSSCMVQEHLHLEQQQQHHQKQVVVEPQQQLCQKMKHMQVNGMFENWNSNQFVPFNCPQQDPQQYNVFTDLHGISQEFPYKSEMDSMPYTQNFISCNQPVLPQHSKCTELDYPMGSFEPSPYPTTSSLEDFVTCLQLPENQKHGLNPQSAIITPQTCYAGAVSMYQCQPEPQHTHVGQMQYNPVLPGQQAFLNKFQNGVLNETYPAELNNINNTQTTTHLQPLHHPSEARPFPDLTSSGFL
GAA850 FXN act: frataxin GAA850 promoter activation. HEK293 lucGAA850 FXN promoter luciferase reporter, 24 h; percent of 10 µM SAHA response. activation, % at 6 µM. actives 0.56% (n = 360,000). AID 540364;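 active = activation above the average of all compounds screened plus 3 SD, cutoff fixed separately per campaign, cut at about 7.5% in these data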;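 also: 0% = DMSO wells and 100% = 10 µM SAHA wells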
HSF1 inh: HSF1 inhibition; NIH3T3-HGL HSE-luciferase, MG132-induced, luminescence 8 h; stronger effect = lower value; AID 2098; actives 0.77% (n = 300,000); activity change, negative = inhibition, % at 7.5 µM (by protocol);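 active = more than half of replicate wells show activity change below -50%, luminescence cut by over half; inconclusive = some wells, but at most half, below -50%; inactive = no replicate well below -50%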;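 also: luciferase reports HSF-1 transcriptional activity via heat shock element; 0% = median of DMSO wells and -100% = zero luminescence signal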
HSF-1 act: increases HSF-1 driven luciferase reporter signal; NIH3T3-HGL HSF-1 luciferase reporter, MG132, 8 h; 100% = twice DMSO control signal; activation, % at 9 µM; actives 1.7% (n = 300,000);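 active = mean replicate activation of at least 50% with a set share of replicates each reaching 50%; inconclusive = only one of those two conditions met; inactive = mean below 50% and too few replicates reaching it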;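 also: 0% = median of the neutral control wells and 100% = twice that signal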
The depositor's hits bear a star; ? = inconclusive; nt = not tested or not shown. Most compounds without a hit are left out; they make up all but 4.6% or so of the library.

SMILES	AHR activator	GAA850 FXN act	HSF1 inh	HSF-1 act
COc1cc(OC)cc(C(=O)NC(=S)NCc2ccco2)c1	64*	0	67	121*
O=C(N/N=C/c1cccc([N+](=O)[O-])c1)c1cc(-c2ccc3c4c(cccc24)CC3)n[nH]1	51*	1	9	22
Cc1cccc(S(=O)(=O)N(CC(=O)Nc2ccccc2C)Cc2ccco2)c1	0	-2	1	10
Cc1ccc2nc(/C(C#N)=C\c3cc(C)n(-c4cccc([N+](=O)[O-])c4)c3C)[nH]c2c1	58*	1	7	20
O=C(/C=C/c1ccco1)NC(=S)Nc1ccccc1N1CCCC1	65*	2	-3	-2
C/C(=N\NC(=O)c1c(Br)c(C)nn1C)c1cccc(NC(=O)C2CCC2)c1	-3	-1	1	-19
CCN(CC)C(=O)c1[nH]cnc1C(=O)Nc1cccc(Cl)c1	67*	-1	nt	nt
Cc1cc(C)c(NC(=O)CNC(=O)Cc2sc(C)nc2-c2ccc(F)cc2)c(C)c1	1	-3	-1	9
Cc1[nH]c2ccc(Br)cc2c(=S)c1C/C=C/Cl	6	3	0	-9
Cc1cc(NC(=O)c2ccccc2)cc(NC(=O)c2ccccc2)c1C	78*	1	-2	10
Cc1cccc(/C=C2/Sc3ccc(C(=O)NCCCN4CCOCC4)cc3NC2=O)c1	-4	1	3	3
CCc1ccc(NC(=O)c2cc(-c3ccco3)on2)cc1	-2	1	39	80*
Cc1nnc(NC(=O)c2ccc3c(c2)OCO3)s1	39	5	10	9
c1ccc2c(c1)-c1cccc3c1c-2cc1ccccc13	102*	nt	nt	nt
CCOC(=O)C1CCN(C(=O)CCc2c(C)nc3c(-c4ccc(F)cc4)c(C)nn3c2C)CC1	-2	0	1	7
C=CCN=c1scc(-c2ccc(F)cc2)n1/N=C/c1ccccn1	48*	0	27	47
C/C=C/c1ccc(OCC(=O)Nc2ccncc2)c(OC)c1	1	1	-3	-12
Cc1onc(-c2ccccc2)c1C(=O)Nc1sc2c(c1C(N)=O)CCC2	5	1	-59*	-66
CCN(CC)CCN(C(=O)C1=COCCO1)c1nc2ccc(C)cc2s1	4	4	24	53*
COc1cc2c(cc1OC)C(c1cc(Br)ccc1F)N(C(=O)CCl)CC2 (configuration not stated)	2	2	-97*	-97
CCN=C1S/C(=C\c2ccc(-c3cccc(C(=O)O)c3)o2)C(=O)N1CC	9	8.4*	-52*	-57
CCCCN(CCCC)C(=S)NC(=O)C(C)(C)C	1	3	-2	12
NC(=S)N/N=C\c1c2ccccc2cc2ccccc12	7	-3	nt	nt
CN(C)C(=O)C#Cc1ccccc1	-4	2	-7	-6
CSc1nc(C)cc(SCC(=O)N/N=C/c2ccccc2)n1	71*	1	-4	24
SMILES	AHR activator	GAA850 FXN act	HSF1 inh	HSF-1 act
O=C(Nc1ccc2nc(-c3cccnc3)[nH]c2c1)c1ccccc1F	-19	1	-63*	-72
N#C/C(=C\c1c[nH]c2ccccc12)C(=O)NC1CCCC1	64*	4	11	19
Cc1cccc(CCNc2nc3ccccc3n3nnnc23)c1	6	1	0	19
COc1ccc(Cn2nnnc2C(c2ccccc2Cl)N2CCC(C(N)=O)CC2)cc1 (configuration not stated)	4	-2	-51*	-64
CCOC(=O)C(=O)NCC(c1ccco1)S(=O)(=O)c1cccs1 (configuration not stated)	1	-2	1	-8
O=C(Nc1ccc(OCC(F)(F)C(F)F)c(C(F)(F)F)c1)c1ccccc1O	-12	-8	38	66*
O=C1Nc2cc(Cl)c(Cl)cc2N(O)N1c1ccc(Cl)c(Cl)c1	57*	1	-6	-10
COC(=O)C1=C(C)N(CCCC(=O)O)C(=O)NC1c1ccccc1Cl (configuration not stated)	0	0	-64*	-72
CC1=C(C(=O)Nc2ccccc2)C(c2ccc(C)cc2)N=C(Nc2nc3ccccc3o2)N1 (configuration not stated)	6	-1	38	62*
COc1ccc2cc(C(=O)NCc3ccco3)c(=Nc3ccc(C(=O)O)cc3)oc2c1	-6	3	-63*	-64
COc1ccc(N(C)C(=O)c2oc(=O)c3ccccc3c2-c2ccccc2)c(OC)c1	0	-1	-79*	-85
O=C1c2ccccc2C2(c3ccc(F)cc3)NCCN12 (configuration not stated)	0	0	-5	1
N#CCCn1nc(-c2ccccc2)cc1-n1c(C(F)(F)F)nc2ccccc21	3	0	3	12
COc1cccc2cc(-c3nnc(SCC(=O)NCc4ccccc4)n3C)oc12	4	-2	-2	2
O=C(O)CSc1nc2ccccc2nc1Cc1ccccc1F	6	2	23	54*
Cc1ccc(-n2nnnc2SCC(=O)NCCC2=CCCCC2)c(C)c1	1	1	6	22
O=[N+]([O-])c1cccc(C=NNc2ccc3ccccc3n2)c1O	nt	-11	?	?
COCC(=O)Nc1nnc(SCC(=O)N2CCCCC2)s1	-1	1	-3	-3
COc1ccccc1N=Nc1ccc(N)c(C)c1	60*	-4	4	24
N/C(=N\OC(=O)COc1cc(Cl)c(Cl)cc1Cl)c1ccccn1	1	5	40	93*
COCCNc1c(-c2ccc(OC)cc2)nc2ccc(Cl)cn12	5	7	18	49
CCc1cc2c(=O)[nH]c(-c3ccccn3)nc2s1	5	-16	133	215*
NNc1ccc(Cl)nn1	69*	4	-3	4
Cc1ccc(Nc2nc(CSc3nnnn3-c3ccccc3)cs2)cc1	30	-2	31	70*
COc1ccc(N2CCN(CCNC(=O)Nc3ccc(C)c(Cl)c3)CC2)cc1	4	-1	-1	-8
SMILES	AHR activator	GAA850 FXN act	HSF1 inh	HSF-1 act
CCN(Cc1ccncc1)C(=O)c1cc(Br)cc(Br)c1O	2	-2	11	51*
CCOc1ccc(NC(=O)CC2C(=O)N(C)C(=S)N2Cc2ccco2)cc1 (configuration not stated)	5	1	-1	0
CCOC(=O)c1cnc2ccc(OCC)cc2c1N1CCN(C)CC1	11	4	7	-13
CCCOC1CCCN(C(=O)c2cc(COc3ccc(-n4cncn4)cc3)on2)C1 (configuration not stated)	5	0	32	60*
COc1ccc(-c2sc3ccc(OC)cc3c2C#CCCO)cc1	61*	4	8	7
Cc1ccc2nc(SCn3nnc4ccccc4c3=O)[nH]c2c1	75*	7	29	?
Cc1ccc(N=Nc2c(N)nn3c(C)cc(C)nc23)cc1	58*	3	-4	-1
COc1cc(Cl)ccc1OCc1cc(C(=O)N2C[C@H]3CC[C@H]2C3)no1	14	2	16	47
Cn1c(CNc2cccc(Cl)c2)nnc1SCC#N	21	-1	27	73*
CC1=NN(C(N)=S)C(=O)C1N=Nc1ccc(O)cc1 (configuration not stated)	nt	1	-3	-4
